According to PubChem BioAssay (NCATS):
Records with an inconclusive call do not appear. Active and inactive are the calls of the source. The call rests on the fitted dose curve; in most records, active means well fitted inhibition curve with a large enough effect; inconclusive means small, poorly fitted or top-dose-only effect; inactive means flat fitted curve, though single readings scatter.

What was measured:
Experiment in all cases: qHTS profiling for inhibitors of Plasmodium falciparum proliferation (AID 504749); further: nearly all actives have a fitted effect of over 60% in size
Details in all cases: P. falciparum in erythrocytes, SYBR Green DNA, 72 h; series mostly up to 28.7 µM
ATS95 = system: ATS95
Method in brief: (§1)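 SYBR Green fluorescence of parasite DNA, read after lysis and overnight dark incubation, measured growth over 72 h in erythrocyte culture at 0.3% parasitemia and 2.5% hematocrit. Data normalised to DMSO and 0.29 uM artemisinin, with plate-drift correction.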

C2A = system: C2A
Method in brief: as §1

CP211 = system: CP211
Method in brief: as §1

CP215 = system: CP215
Method in brief: as §1

CP217 = system: CP217
Method in brief: as §1

CP256 = system: CP256
Method in brief: as §1

CP262 = system: CP262
Method in brief: as §1

CP265 = system: CP265
Method in brief: as §1

CP266 = system: CP266
Method in brief: as §1

CP268 = system: CP268
Method in brief: as §1

CP269 = system: CP269
Method in brief: as §1

CP325 = system: CP325
Method in brief: as §1

CP329 = system: CP329
Method in brief: as §1

ECU = system: ECU
Method in brief: as §1

N140 = system: N140
Method in brief: as §1

P93_24 = system: P93_24
Method in brief: as §1

PAD = system: PAD
Method in brief: as §1

PC15 = system: PC15
Method in brief: as §1

PC26 = system: PC26
Method in brief: as §1

SC27B = system: SC27B
Method in brief: as §1

Measured: Potency
Potency means the concentration at half of the fitted maximal effect.

C[N+]1([O-])[C@H]2CC[C@H]1CC(OC(=O)[C@@H](CO)c1ccccc1)C2 (stereo not given in full)
inactive: all assays above

C[C@@H]1O[C@@H](O[C@H]2C[C@@H](O)[C@@]3(CO)[C@H]4[C@H](O)C[C@]5(C)[C@@H](C6=CC(=O)OC6)CC[C@]5(O)[C@H]4CC[C@@]3(O)C2)[C@@H](O)[C@H](O)[C@H]1O
not listed: PC15 | PC26
inactive: all other assays above

C[C@@H](Cc1ccc(O)cc1)NC[C@@H](O)c1cc(O)cc(O)c1
inactive: all assays above

O=C1C[C@@H]2OCC=C3CN4CC[C@]56c7ccccc7N1[C@@H]5[C@@H]2[C@H]3C[C@H]46 (tested in a mixture with another compound)
inactive: PC15 | PC26

C=C[C@@H]1CN2CC[C@H]1C[C@H]2[C@H](O)c1ccnc2ccccc12
active: ATS95 447 nM | C2A 1410 nM | CP211 953 nM | CP215 757 nM | CP217 1260 nM | CP256 1120 nM | CP262 379 nM | CP265 891 nM | CP266 1510 nM | CP268 1200 nM | CP269 1070 nM | CP325 675 nM | CP329 1510 nM | ECU 199 nM | N140 794 nM | P93_24 447 nM | PAD 501 nM | PC15 224 nM | PC26 426 nM | SC27B 1000 nM
